Assay results: ChEMBL document CHEMBL1961873, “Compounds: GSK PKIS; Assays: Nanosyn kinase panel” (2012)

Tests used:
[1] = target: Fibroblast growth factor receptor 4 (Homo sapiens) (UniProt P22455); details: at 1 µM;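 note: reported figure is the averaged percent inhibition of FGFR4, from the GSK PKIS kinase screening panel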
[2] = target: Tyrosine-protein kinase Fgr (Homo sapiens) (UniProt P09769); details: at 0.1 µM
[3] = target: Tyrosine-protein kinase Fgr (Homo sapiens) (UniProt P09769); details: at 1 µM
[4] = target: Vascular endothelial growth factor receptor 1 (Homo sapiens) (UniProt P17948); details: at 0.1 µM
[5] = target: Vascular endothelial growth factor receptor 1 (Homo sapiens) (UniProt P17948); details: at 1 µM
[6] = target: Receptor-type tyrosine-protein kinase FLT3 (Homo sapiens) (UniProt P36888); details: at 0.1 µM
[7] = target: Receptor-type tyrosine-protein kinase FLT3 (Homo sapiens) (UniProt P36888); details: at 1 µM
[8] = tested on: T1, Receptor-type tyrosine-protein kinase FLT3 (Homo sapiens), P36888 [D835Y]; details: at 0.1 µM
T1 sequence (whole entry): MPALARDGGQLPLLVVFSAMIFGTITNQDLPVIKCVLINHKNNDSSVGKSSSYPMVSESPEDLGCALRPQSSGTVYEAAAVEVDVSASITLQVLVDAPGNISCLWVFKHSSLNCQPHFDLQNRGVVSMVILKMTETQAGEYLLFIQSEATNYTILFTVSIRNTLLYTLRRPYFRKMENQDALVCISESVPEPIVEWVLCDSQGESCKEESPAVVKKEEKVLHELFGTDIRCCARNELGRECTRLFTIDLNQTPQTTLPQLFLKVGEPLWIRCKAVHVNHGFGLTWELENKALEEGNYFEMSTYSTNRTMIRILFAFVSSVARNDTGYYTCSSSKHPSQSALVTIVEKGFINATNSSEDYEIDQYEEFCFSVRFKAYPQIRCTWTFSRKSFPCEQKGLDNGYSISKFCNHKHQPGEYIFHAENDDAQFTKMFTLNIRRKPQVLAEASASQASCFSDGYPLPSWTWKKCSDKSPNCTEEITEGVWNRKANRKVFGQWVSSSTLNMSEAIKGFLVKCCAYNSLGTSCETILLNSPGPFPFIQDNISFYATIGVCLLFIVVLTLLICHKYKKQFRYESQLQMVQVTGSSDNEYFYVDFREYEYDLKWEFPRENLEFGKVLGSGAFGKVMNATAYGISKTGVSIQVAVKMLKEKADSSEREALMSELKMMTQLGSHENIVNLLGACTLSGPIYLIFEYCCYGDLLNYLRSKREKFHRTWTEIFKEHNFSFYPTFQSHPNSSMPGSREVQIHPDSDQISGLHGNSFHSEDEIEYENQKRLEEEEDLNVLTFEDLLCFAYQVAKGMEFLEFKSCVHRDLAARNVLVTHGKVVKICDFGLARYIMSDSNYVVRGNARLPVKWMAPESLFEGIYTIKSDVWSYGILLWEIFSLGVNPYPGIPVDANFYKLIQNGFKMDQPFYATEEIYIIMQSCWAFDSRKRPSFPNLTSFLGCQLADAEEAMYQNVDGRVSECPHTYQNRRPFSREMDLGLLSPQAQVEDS

[9] = target: Non-receptor tyrosine-protein kinase TYK2 (Homo sapiens) (UniProt P29597); details: at 1 µM;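 note: values are mean percent inhibition of TYK2 kinase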
[10] = target: T2, Tyrosine-protein kinase receptor TYRO3 (Homo sapiens) (UniProt Q06418); details: at 0.1 µM
T2 sequence (whole entry): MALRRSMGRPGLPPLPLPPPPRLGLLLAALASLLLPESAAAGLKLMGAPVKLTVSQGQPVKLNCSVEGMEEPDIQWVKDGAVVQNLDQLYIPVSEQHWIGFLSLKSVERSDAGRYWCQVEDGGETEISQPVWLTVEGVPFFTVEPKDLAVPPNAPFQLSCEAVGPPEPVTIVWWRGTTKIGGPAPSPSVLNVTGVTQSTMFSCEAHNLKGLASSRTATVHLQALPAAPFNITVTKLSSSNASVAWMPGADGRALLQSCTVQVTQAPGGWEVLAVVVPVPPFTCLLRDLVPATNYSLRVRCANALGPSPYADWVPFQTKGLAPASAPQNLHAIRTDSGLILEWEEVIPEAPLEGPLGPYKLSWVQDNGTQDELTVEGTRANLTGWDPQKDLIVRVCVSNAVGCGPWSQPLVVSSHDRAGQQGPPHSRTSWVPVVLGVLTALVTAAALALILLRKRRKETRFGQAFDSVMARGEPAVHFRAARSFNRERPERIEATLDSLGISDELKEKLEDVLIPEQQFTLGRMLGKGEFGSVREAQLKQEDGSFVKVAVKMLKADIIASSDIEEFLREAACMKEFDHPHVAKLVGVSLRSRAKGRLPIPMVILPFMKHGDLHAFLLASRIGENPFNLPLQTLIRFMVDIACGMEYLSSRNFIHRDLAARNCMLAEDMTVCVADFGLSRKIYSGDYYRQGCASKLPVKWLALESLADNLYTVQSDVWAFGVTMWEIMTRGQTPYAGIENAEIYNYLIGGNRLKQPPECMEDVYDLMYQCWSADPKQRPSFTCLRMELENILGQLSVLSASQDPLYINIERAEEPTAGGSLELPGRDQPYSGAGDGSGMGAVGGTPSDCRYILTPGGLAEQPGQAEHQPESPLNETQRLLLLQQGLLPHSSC

[11] = target: T2, Tyrosine-protein kinase receptor TYRO3 (Homo sapiens); details: at 1 µM
[12] = target: Tyrosine-protein kinase Yes (Homo sapiens) (UniProt P07947); details: at 0.1 µM
[13] = target: Tyrosine-protein kinase Yes (Homo sapiens) (UniProt P07947); details: at 1 µM
[14] = target: T3, Tyrosine-protein kinase ZAP-70 (Homo sapiens) (UniProt P43403); details: at 0.1 µM
T3 sequence (whole entry): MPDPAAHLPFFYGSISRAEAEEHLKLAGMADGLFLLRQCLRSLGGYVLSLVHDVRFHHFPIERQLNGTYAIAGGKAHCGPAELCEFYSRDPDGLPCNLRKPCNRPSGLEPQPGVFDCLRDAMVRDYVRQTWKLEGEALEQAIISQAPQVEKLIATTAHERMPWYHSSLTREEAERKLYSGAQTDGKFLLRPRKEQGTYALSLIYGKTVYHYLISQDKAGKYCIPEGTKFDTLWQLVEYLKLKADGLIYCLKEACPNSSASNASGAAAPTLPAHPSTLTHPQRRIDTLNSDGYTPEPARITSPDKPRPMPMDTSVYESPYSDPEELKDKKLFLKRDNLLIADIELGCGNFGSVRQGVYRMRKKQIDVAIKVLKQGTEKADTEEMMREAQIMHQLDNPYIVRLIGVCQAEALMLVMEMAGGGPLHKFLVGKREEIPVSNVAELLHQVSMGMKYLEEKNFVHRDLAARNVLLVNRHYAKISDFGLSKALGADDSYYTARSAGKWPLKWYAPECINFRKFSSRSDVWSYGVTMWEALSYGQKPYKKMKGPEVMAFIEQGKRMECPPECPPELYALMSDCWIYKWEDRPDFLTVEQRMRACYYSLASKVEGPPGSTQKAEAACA

[15] = target: T3, Tyrosine-protein kinase ZAP-70 (Homo sapiens); details: at 1 µM
[16] = target: Serine/threonine-protein kinase B-raf (Homo sapiens) (UniProt P15056); details: at 0.1 µM
[17] = target: Serine/threonine-protein kinase B-raf (Homo sapiens) (UniProt P15056); details: at 1 µM
[18] = tested on: Serine/threonine-protein kinase B-raf (Homo sapiens), P15056 [V600E]; details: at 0.1 µM
[19] = tested on: Serine/threonine-protein kinase B-raf (Homo sapiens), P15056 [V600E]; details: at 1 µM
[20] = target: RAF proto-oncogene serine/threonine-protein kinase (Homo sapiens) (UniProt P04049); details: at 0.1 µM;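 note: values are mean CRAF kinase inhibition from profiling of the GSK Published Kinase Inhibitor Set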
RAF proto-oncogene serine/threonine-protein kinase (Homo sapiens), sequence (P04049 whole entry): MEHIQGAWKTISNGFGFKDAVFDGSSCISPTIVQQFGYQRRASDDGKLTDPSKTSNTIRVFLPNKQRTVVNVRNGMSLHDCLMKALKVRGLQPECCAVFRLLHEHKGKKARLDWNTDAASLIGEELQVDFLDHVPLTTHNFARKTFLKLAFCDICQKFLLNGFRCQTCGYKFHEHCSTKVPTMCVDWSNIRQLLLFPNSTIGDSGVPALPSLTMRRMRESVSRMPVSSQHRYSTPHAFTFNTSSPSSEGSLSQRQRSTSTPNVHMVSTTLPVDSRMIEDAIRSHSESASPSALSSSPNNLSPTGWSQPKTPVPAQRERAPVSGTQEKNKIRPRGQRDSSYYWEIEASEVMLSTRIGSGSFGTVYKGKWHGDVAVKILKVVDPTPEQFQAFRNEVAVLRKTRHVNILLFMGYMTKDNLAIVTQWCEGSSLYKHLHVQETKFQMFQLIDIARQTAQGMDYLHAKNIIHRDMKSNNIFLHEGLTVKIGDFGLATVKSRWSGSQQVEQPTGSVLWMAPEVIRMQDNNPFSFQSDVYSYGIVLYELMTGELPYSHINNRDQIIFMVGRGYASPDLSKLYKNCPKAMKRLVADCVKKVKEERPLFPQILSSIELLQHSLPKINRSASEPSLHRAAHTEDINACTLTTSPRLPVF

Vascular endothelial growth factor receptor 1 (Homo sapiens), sequence (P17948 whole entry): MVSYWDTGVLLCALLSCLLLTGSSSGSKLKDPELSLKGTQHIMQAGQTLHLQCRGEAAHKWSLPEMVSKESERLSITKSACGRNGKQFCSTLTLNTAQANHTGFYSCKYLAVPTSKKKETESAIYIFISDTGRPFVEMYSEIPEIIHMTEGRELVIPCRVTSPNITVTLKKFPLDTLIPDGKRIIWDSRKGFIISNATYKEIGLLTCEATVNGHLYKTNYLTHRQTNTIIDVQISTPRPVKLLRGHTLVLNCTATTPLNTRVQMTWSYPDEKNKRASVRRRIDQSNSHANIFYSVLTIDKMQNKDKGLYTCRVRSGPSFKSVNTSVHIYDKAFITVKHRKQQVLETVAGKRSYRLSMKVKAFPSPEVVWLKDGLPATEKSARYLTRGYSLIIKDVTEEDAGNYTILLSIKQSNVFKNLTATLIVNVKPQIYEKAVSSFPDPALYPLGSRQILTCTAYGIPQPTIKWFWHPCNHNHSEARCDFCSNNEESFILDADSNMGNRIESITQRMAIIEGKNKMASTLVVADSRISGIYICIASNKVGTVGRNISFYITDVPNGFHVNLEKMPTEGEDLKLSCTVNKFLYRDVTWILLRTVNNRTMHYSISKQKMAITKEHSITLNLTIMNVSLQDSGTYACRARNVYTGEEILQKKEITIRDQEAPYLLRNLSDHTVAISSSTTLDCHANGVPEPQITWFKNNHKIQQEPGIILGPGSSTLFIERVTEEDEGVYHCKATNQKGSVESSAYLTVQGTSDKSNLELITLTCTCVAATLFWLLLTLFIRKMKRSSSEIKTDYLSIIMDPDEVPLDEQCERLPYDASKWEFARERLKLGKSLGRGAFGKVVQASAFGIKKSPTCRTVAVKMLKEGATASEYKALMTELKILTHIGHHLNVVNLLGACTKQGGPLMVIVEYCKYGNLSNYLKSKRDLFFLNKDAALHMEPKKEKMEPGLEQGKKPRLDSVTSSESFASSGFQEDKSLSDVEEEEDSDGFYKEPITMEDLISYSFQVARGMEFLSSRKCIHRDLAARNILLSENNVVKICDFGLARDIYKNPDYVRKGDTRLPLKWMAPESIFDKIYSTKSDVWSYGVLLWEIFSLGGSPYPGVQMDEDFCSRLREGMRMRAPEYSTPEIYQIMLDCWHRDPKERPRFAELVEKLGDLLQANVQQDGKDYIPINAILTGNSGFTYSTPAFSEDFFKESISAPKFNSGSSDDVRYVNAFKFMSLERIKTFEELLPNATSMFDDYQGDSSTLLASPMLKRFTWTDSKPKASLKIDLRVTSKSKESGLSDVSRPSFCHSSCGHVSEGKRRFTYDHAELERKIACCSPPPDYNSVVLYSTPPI
Fibroblast growth factor receptor 4 (Homo sapiens), sequence (P22455 22-802 limits assumed): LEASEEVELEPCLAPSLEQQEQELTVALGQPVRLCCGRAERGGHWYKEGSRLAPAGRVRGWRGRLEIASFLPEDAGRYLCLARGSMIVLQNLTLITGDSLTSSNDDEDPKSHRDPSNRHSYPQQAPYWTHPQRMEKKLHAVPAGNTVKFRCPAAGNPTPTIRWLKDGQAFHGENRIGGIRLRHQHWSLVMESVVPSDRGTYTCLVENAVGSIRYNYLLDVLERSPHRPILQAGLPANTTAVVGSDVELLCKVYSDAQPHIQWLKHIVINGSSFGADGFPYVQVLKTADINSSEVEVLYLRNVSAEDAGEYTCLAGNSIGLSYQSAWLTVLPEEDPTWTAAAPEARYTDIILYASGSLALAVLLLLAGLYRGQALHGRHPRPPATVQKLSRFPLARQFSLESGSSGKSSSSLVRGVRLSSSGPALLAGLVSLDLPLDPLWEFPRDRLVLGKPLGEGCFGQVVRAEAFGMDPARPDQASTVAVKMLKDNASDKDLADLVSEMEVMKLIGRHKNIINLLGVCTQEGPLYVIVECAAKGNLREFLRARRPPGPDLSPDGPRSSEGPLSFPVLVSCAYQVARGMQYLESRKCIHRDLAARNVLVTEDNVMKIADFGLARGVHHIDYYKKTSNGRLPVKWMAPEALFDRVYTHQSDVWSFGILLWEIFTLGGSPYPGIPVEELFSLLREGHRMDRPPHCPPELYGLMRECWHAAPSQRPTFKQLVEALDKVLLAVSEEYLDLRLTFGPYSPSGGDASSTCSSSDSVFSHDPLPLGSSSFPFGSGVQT
Serine/threonine-protein kinase B-raf (Homo sapiens), P15056 [V600E], sequence (P15056 whole entry V600E): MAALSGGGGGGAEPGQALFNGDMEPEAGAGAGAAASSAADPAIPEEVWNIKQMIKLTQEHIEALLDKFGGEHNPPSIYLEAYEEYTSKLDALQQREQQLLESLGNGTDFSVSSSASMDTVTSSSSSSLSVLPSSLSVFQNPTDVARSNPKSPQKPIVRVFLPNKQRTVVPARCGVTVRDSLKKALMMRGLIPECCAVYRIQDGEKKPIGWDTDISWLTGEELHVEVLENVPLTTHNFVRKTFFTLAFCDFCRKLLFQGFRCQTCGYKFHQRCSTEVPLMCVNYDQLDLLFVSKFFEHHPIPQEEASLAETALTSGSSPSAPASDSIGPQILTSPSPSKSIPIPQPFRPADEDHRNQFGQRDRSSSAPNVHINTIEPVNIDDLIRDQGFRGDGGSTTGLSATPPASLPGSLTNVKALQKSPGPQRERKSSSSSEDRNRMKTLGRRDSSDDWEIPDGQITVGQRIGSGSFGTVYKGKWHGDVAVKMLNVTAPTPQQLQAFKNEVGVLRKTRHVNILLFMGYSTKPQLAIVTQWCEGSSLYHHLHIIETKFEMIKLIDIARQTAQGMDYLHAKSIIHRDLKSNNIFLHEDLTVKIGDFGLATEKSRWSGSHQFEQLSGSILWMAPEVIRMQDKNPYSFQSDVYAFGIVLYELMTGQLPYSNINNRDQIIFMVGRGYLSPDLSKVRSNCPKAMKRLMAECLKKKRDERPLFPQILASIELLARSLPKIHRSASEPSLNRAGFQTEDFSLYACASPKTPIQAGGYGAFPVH
Non-receptor tyrosine-protein kinase TYK2 (Homo sapiens), sequence (P29597 whole entry): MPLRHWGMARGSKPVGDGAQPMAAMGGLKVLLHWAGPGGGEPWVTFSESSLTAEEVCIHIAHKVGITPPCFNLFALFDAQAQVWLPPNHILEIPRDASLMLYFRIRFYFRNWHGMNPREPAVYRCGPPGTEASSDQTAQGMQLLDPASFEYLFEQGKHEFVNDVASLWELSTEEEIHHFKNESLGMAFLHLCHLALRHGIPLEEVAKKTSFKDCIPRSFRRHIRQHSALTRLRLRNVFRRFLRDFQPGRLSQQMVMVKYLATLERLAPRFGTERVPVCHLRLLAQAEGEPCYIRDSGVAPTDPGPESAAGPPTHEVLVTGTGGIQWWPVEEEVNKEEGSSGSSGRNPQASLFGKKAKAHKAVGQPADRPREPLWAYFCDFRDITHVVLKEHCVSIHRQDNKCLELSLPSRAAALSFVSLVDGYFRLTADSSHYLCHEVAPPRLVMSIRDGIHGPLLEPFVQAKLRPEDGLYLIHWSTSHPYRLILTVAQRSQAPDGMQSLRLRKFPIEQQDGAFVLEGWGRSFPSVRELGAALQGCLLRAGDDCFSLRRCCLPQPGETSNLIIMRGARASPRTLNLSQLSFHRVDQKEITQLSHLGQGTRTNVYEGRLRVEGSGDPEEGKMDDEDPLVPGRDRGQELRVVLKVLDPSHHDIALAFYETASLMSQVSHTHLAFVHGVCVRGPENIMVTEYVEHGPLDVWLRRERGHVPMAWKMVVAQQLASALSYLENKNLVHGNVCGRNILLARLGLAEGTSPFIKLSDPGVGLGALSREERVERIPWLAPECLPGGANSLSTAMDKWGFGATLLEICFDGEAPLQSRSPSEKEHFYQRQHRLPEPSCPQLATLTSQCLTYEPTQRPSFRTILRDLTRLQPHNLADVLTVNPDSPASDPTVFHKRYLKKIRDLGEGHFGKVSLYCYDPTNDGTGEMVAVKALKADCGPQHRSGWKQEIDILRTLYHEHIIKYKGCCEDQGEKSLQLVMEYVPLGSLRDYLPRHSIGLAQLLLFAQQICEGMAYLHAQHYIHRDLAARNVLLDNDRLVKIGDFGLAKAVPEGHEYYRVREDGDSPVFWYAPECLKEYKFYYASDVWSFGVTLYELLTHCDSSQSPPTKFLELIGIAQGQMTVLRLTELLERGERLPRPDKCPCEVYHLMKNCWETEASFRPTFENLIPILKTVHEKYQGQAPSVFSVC
Serine/threonine-protein kinase B-raf (Homo sapiens), sequence (P15056 whole entry): as the sequence (P15056 whole entry V600E) above, with E600V counted along it

SMILES	inhibition [1]	inhibition [2]	inhibition [3]	inhibition [4]	inhibition [5]	inhibition [6]	inhibition [7]	inhibition [8]	inhibition [9]	inhibition [10]	inhibition [11]	inhibition [12]	inhibition [13]	inhibition [14]	inhibition [15]	inhibition [16]	inhibition [17]	inhibition [18]	inhibition [19]	inhibition [20]
Nc1nccc(-c2c(-c3ccc(F)cc3)nn3cc(C(F)(F)F)ccc23)n1	0.14%	2.64%	4.08%	-2.26%	0.63%	2.41%	-0.04%	-7.47%	-2.71%	0.03%	1.24%	0.91%	1.92%	-0.68%	-1.16%	0.06%	0.3%	0.14%	-0.28%	-3.59%
NS(=O)(=O)c1ccc(NC=C2C(=O)Nc3ccc4ncsc4c32)cc1	11.5%	6.25%	36.2%	19.3%	67.6%	47.7%	85.4%	59.9%	63.6%	8.88%	42.4%	9.65%	41.5%	3.29%	11.9%	15.4%	60.5%	16.6%	61.2%	11.6%
COc1cccc(-n2ncc3c(N/N=C/c4ccc(C)cc4)ncnc32)c1	1.93%	3.81%	18.9%	-0.93%	0.15%	0.84%	5.84%	2.71%	-1.47%	1.83%	4.49%	4.03%	13.8%	3.63%	11%	7.21%	11.2%	4.78%	6.08%	7.72%
Cc1ccc2c(c1)/C(=N/Nc1ccc(S(N)(=O)=O)cc1)C(=O)N2	-0.45%	-0.72%	9.99%	0.83%	7.86%	13.6%	61.7%	-0.36%	1.67%	-0.02%	0.35%	-0.04%	5.49%	1.31%	1.47%	0.51%	3.31%	0.4%	3.37%	0.26%
Cc1ccc2c(-c3ccnc(Nc4ccc5c(c4)OCCO5)n3)c(-c3ccc(C(F)(F)F)cc3)nn2n1	2.08%	4.97%	18.4%	-1.27%	-0.4%	2.13%	0.3%	-5.65%	0.31%	-0.13%	2.41%	6.79%	46.8%	-2.2%	1.38%	0.83%	1.14%	0.62%	1.44%	4.51%
COc1cc(Nc2nccc(-c3cnn4ncccc34)n2)cc(OC)c1	0.03%	6.85%	36.9%	10.4%	30.9%	59.6%	90.8%	27%	31.8%	1.77%	14.9%	9.16%	39.8%	4.5%	14.2%	3.83%	28.9%	4.91%	28.7%	-0.8%
c1ccc(Nc2ncc(-c3ccccc3)o2)cc1	0.73%	5.98%	15%	1.21%	11.7%	33.1%	78.8%	5.03%	-4.84%	4.31%	6.84%	2.4%	6.64%	-1.32%	1.41%	5.93%	7.7%	5.02%	4.39%	2.39%
Oc1cccc(-c2nc(-c3ccccc3)[nH]c2-c2ccncc2)c1	1.85%	5.71%	19.5%	10.6%	43.8%	5.28%	19.5%	0.36%	-1.42%	3.99%	9.74%	4.12%	21.9%	3.06%	3.35%	14.5%	30%	12.8%	28.9%	1.16%
Cc1ccc2c(-c3ccnc(Nc4cccc(C(F)(F)F)c4)n3)c(-c3ccccc3)nn2n1	0.17%	36.8%	71%	2.37%	21.2%	1.89%	10.2%	3.67%	-1.51%	2.7%	17.5%	53.8%	91.8%	0.09%	2.06%	6.35%	14.1%	4.17%	8.85%	4.15%
NS(=O)(=O)c1ccc(N/N=C2\C(=O)Nc3ccc(Cl)cc32)cc1	0.91%	4.13%	7.63%	2.91%	8.28%	16.4%	66.7%	-0.18%	0.36%	3.25%	5.46%	1.72%	3.69%	1.01%	3.02%	4.45%	4.35%	5.27%	4.36%	-0.52%
Cc1cc(-c2ccccn2)cc(C)c1/C=C/c1cncc(-c2nn[nH]n2)c1	-0.54%	2.37%	18.2%	-0.29%	1.74%	5.83%	3.4%	-7.99%	-2.42%	0.01%	0.93%	1.13%	11.4%	3.62%	-2.29%	5.62%	12.4%	4.7%	5.23%	1.48%
O=S(=O)(CCOCc1ccc(-c2ccc3ncnc(Nc4ccc(OCc5cccc(F)c5)c(Cl)c4)c3c2)o1)c1ccccc1	0.08%	-0.06%	2.31%	-2.31%	0.57%	4.16%	2.25%	-3.61%	-0.44%	-0.84%	-0.33%	-1.93%	2.61%	-5.44%	0.81%	2.33%	3.21%	2.43%	3.05%	-0.94%
CC(C)c1ccc2c(c1)NC(=O)/C2=N/Nc1ccc(S(N)(=O)=O)cc1	-0.36%	2.93%	15.5%	1.02%	2.87%	4.65%	43.7%	-2.45%	1.48%	-0.25%	2.75%	2.45%	9.19%	-0.31%	1.5%	-0.82%	-1.25%	0.24%	-0.56%	-2.32%
